The nature of test [1]: qHTS for Inhibitors of the Functional Ribonucleoprotein Complex (vRNP) of Lassa (LASV) Arenavirus: LASV Primary Screen - GLuc reporter signal (AID 1347082; calls by dose curve; tested in HEK293 reporter line; further: on the % scale 0 is the no-effect control and ±100 the full control effect; nearly all actives have a fitted effect of over 60% in size).
Test [2] concerns the target Nucleoprotein (Lymphocytic choriomeningitis virus (strain Armstrong)) (UniProt P09992). In words: qHTS for Inhibitors of the Functional Ribonucleoprotein Complex (vRNP) of Lymphocytic Choriomeningitis Arenaviruses (LCMV): LCMV Primary Screen - GLuc reporter signal (AID 1347086). Further: nearly all actives have a fitted effect of over 70% in size. Further: potency means the concentration at half of the fitted maximal effect. On activity change, negative = inhibition: on the % scale 0 is the no-effect control and ±100 the full control effect. For orientation: qHTS replaces the single test concentration by a dilution series.
The nature of test [3]: Confirmatory qHTS for VERO E6 Cytotoxicity Assay: Counterscreen for SARS-CoV-2 CPE Assay (AID 1508605). Further: on the % scale 0 is the no-effect control and ±100 the full control effect; nearly all actives have a fitted effect of over 60% in size.
The nature of test [4]: Cytotoxicity counterscreen for inhibitors of SARS-CoV-2 cell entry (AID 1645845). Further: nearly all actives have a fitted effect of over 50% in size. Put shortly: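 48 h compound treatment (after 1 h preincubation), HEK293-ACE2 cells, 37 C/5% CO2; ATP luminescence endpoint; normalized to cell wells and media blanks.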
(In general: The purpose of a counterscreen is to sort out artefacts and off-target activity.)

Test [5] concerns the target Alpha-galactosidase (Coffea arabica) (UniProt Q42656). In words: Counterscreen for Glucocerebrosidase Inhibitors: qHTS Assay for Coffee Bean alpha-Galactosidase at pH 4.5 (AID 957; active means well fitted curve in the direction sought with a large enough effect; an effect the other way counts as inactive or inconclusive;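 further: plate controls were enzyme alone for no effect and no enzyme for full effect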). Put shortly:
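Green coffee bean enzyme (2 nM final) was incubated with compounds (0.7 nM to 77 uM) and 4-methylumbelliferyl alpha-D-galactopyranoside (80 uM final) in 50 mM citric acid, 0.005% Tween-20, pH 4.5, 20 min at room temperature; AC50 from Hill fits.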

Test [6] shares this target. In words: Counterscreen for Glucocerebrosidase Inhibitors: qHTS Assay for Coffee Bean alpha-Galactosidase at pH 5.9 (AID 998; active means well fitted curve in the direction sought with a large enough effect; an effect the other way counts as inactive or inconclusive;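 further: plate controls were uninhibited enzyme for no effect and no-enzyme basal signal for full effect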). In short, it runs like this:
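Compounds were titrated from 0.7 nM to 77 uM against green coffee bean alpha-galactosidase (2 nM) using 80 uM fluorogenic 4-methylumbelliferyl substrate. After 20 min at room temperature, reactions were stopped at pH 10 and read by fluorescence.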

Test [7] is described as follows: Validation screen for inhibitors of Lassa infection (AID 463096). Further: on the % scale 0 is the no-effect control and ±100 the full control effect.
Test [8] in a line: Inducers of the Endoplasmic Reticulum Stress Response (ERSR) in human glioma: Validation (AID 504836; active means well fitted curve in the direction sought with a large enough effect; an effect the other way counts as inactive or inconclusive; further: 0% is about no effect). Put shortly: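 ERSR induction read as luciferase luminescence (Bright-Glo, 10 min at room temperature) in stably transfected human U87-MG glioma cells exposed to compounds for 16 h, using GRP78 as sensor.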
Test [9] is described as follows: Primary qHTS to identify inhibitors of SARS-CoV-2 cell entry (AID 1645846). Further: nearly all actives have a fitted effect of over 45% in size. Further: potency means the concentration at half of the fitted maximal effect. To be noted: activity change, negative = inhibition: at 57.1 µM (top of the series) unless noted. Put shortly: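 Using luciferase-reporting pseudoviruses carrying Wuhan-Hu-1 spike, the screen tracks entry into stably ACE2-expressing cells over 48 hr. Activity is expressed relative to spike particles versus particles lacking any fusion protein.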

Test [10] can be described thus: Primary qHTS for inhibitors of SARS-S pseudo-typed particle cell entry (AID 1479145). Further: nearly all actives have a fitted effect of over 45% in size.
Test [11] is described as follows: Primary qHTS for Huh7 cytotoxicity: counterscreen for inhibitors of MERS-S pseudotyped particle cell entry (AID 1479147). Further: on the % scale 0 is the no-effect control and ±100 the full control effect. The settings on record: outcome: dose series up to 57.1 µM unless noted.
Test [12] can be described thus: Primary qHTS for inhibitors of MERS-S pseudo-typed particle cell entry (AID 1479149). Further: nearly all actives have a fitted effect of over 60% in size. On activity change, negative = inhibition: on the % scale 0 is the no-effect control and ±100 the full control effect.
Test [13] is described as follows: Primary qHTS for Vero E6 cytotoxicity: counterscreen for inhibitors of SARS-S pseudo-typed particle cell entry (AID 1479150). To be noted: outcome: dose series up to 57.1 µM unless noted.
Test [14] deals with Nuclear receptor subfamily 1 group I member 3 (Homo sapiens) (UniProt Q14994). As to the kind of experiment: Primary qHTS for antagonist of constitutive androstane receptor (CAR) against the NCATS DSHEA and TCM libraries (AID 1794836; active means well fitted curve in the direction sought with a large enough effect; an effect the other way counts as inactive or inconclusive;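 further: HepG2 cells stably expressing hCAR with CYP2B6 luciferase reporter stimulated by CITCO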). Put shortly:
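Antagonist mode: CAR reporter luminescence (ONE-Glo) in HepG2-CYP2B6-hCAR cells stimulated with 48 uM CITCO (final) over 24 h at 37 C, compounds titrated; viability read first by CellTiter-Fluor fluorescence.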

Test [15] can be described thus: KB-8-5-11 P-gp reporter qHTS against the NCATS DSHEA and TCM libraries (AID 1919977; active means well fitted curve in the direction sought with a large enough effect; an effect the other way counts as inactive or inconclusive; further: 0% is about no effect). Put shortly: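 Viability of drug-resistant KB-8-5-11 cells is measured by CellTiter-Glo luminescence following roughly 72 h treatment at 37C. Substances were titrated, with bortezomib as intraplate control.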

Results filed as inconclusive are left out. Activity calls are given as the source filed them. Unless noted, the call rests on the fitted dose curve.

The record followed here is PubChem BioAssay (NCATS).

Chain of Alpha-galactosidase (Coffea arabica) (Q42656 whole entry, looked up): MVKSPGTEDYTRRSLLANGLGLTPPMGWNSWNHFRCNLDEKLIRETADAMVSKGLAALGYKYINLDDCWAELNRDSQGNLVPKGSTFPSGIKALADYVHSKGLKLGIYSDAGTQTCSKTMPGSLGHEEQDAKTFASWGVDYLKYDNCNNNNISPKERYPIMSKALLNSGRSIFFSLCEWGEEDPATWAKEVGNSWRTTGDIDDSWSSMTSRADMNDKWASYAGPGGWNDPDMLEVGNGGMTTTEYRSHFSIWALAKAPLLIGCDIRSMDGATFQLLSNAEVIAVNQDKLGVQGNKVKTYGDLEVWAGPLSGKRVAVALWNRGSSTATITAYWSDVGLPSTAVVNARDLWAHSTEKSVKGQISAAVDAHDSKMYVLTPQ
Chain of Nucleoprotein (Lymphocytic choriomeningitis virus (strain Armstrong)) (P09992 whole entry, looked up): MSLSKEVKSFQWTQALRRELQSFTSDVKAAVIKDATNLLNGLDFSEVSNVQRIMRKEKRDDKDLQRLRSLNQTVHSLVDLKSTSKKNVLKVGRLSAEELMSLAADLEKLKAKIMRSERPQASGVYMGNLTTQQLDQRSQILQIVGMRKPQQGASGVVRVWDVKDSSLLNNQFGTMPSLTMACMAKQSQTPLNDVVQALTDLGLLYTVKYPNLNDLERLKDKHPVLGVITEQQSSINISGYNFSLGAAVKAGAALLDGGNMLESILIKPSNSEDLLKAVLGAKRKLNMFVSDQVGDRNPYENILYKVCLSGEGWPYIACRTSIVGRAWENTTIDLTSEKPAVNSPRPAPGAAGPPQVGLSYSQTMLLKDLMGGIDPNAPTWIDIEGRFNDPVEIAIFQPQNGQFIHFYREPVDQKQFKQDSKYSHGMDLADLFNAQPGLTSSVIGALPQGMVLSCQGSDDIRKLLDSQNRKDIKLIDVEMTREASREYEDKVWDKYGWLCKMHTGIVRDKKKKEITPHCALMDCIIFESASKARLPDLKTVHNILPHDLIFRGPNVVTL
Chain of Nuclear receptor subfamily 1 group I member 3 (Homo sapiens) (Q14994 whole entry, looked up): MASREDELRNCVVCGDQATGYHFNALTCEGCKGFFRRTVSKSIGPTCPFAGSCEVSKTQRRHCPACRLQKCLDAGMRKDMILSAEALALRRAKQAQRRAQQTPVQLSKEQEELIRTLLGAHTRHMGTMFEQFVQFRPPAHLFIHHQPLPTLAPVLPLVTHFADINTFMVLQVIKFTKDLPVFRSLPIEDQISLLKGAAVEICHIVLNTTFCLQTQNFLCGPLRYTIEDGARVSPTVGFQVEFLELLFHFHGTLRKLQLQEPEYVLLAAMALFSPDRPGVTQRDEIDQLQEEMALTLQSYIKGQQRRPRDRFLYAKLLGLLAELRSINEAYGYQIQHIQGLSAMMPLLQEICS

As to `CN[C@@H](C)[C@H]1[C@H](O)C[C@@]2(C)[C@@H]3CC[C@H]4C(C)(C)[C@@H](NC)CC[C@@]45C[C@@]35CC[C@]12C`, the Potency result in test [1], in test [2] and in test [3] was “inactive” in each case. In test [4], the outcome is “inactive [at 11.3 µM]”.
As for `O=c1[nH]c(=O)n([C@H]2C[C@@H](O)[C@@H](CO)O2)cc1C(F)(F)F`, the Potency entry in test [1] and in test [2] was “inactive” throughout.
Take `CN(C)c1nc2c(Br)c(Br)c(Br)c(Br)c2[nH]1`: the result in test [5], in [6] and in test [8] was inactive. The Potency result in [7], in [1] and in [2] was “inactive” in each case.
Turning to `N=c1ccn2c(n1)O[C@H]1[C@@H](O)[C@@H](CO)O[C@H]12`, the Potency result in test [1], in test [2] and in test [4] was “inactive” each time. Besides, the Potency in test [9] is 10 µM (active).
Consider `CCc1cccc(CC)c1NC(=O)N1Cc2[nH]nc(NC(=O)c3ccc(N4CCN(C)CC4)cc3)c2C1`, for which the Potency result in [1], in test [2] and in test [4] was “inactive” throughout.
As for `O=C(O)c1c(Cl)c(Cl)c(Cl)c(Cl)c1-c1c2cc(I)c(=O)c(I)c-2oc2c(I)c(O)c(I)cc12`, the Potency entry in [1], in test [10], in test [12] and in [4] was “inactive” in each case. Moreover, the compound was classed as inactive in test [11].
Regarding `Cn1cnc(=N)c2[nH]cnc21`, the Potency entry in test [1], in [2] and in [4] was “inactive” throughout. Moreover, the activity change, negative = inhibition in test [9] was -0.211% [at 114 µM].
For the compound `Nc1ccn([C@@H]2O[C@H](CO)[C@@H](O)[C@H]2O)c(=O)n1`, the Potency result in test [1], in [2], in test [12] and in test [4] was “inactive” each time. The outcome in [11] and in [13] was inactive. Moreover, the activity change, negative = inhibition in test [9] is -8.54%.
`CC(C)(C)c1nc(-c2cccc(NS(=O)(=O)c3c(F)cccc3F)c2F)c(-c2ccnc(N)n2)s1`: the Potency result in test [1], in test [2], in test [10] and in test [4] was “inactive” throughout. For the same compound, the result in test [11] and in [13] was inactive. For the same compound, the Potency in test [9] is 28.2 µM (active).
In the case of `Nc1ncnc2nc(-c3ccc(N4CCOCC4)nc3)cc(-c3cccc(Br)c3)c12`, the compound was called inactive in test [8]. In addition, the Potency result in test [1], in test [2] and in test [4] was “inactive” in each case. Also, the activity change, negative = inhibition in test [9] was -21.9%.
`O=c1cccc2c1c1cc[nH]c3ccc(=O)n2c31`: the Potency entry in [1] and in test [2] was “inactive” throughout.
As for `CC[C@H](C)[C@@H]1NC(=O)CNC(=O)c2csc(n2)[C@H](C(C)(C)O)OC(=O)C(C)(C)[C@H](CCCC(C)(Cl)Cl)OC(=O)c2csc1n2`, the Potency entry in test [1] and in [2] was “inactive” throughout.
For the compound `COc1cc2c(c(OC)c1OC)-c1ccc(OC)c(=O)cc1C(N)CC2` (stereo not given), in test [1], the Potency result was “inactive”. Also, the Potency in test [2] was 0.178 µM (active).
With `Nc1ncnc2n[nH]c(Nc3ccc(F)cc3)c12`, in [8], the call was inactive. Besides, the Potency result in [1] and in test [2] was “inactive” throughout.
With `O=C(CCCCCCC(=O)Nc1ccc([C@H]2O[C@@H](CSc3nc(-c4ccccc4)c(-c4ccccc4)o3)C[C@@H](c3ccc(CO)cc3)O2)cc1)NO`, the Potency result in [1] and in test [2] was “inactive” throughout. In test [9], the activity change, negative = inhibition is 1.44% [at 11.3 µM].
For the compound `CC1OC(OC2CC(O)C3(CO)C4C(O)CC5(C)C(C6=CC(=O)OC6)CCC5(O)C4CCC3(O)C2)C(O)C(O)C1O` (stereo not given), the Potency entry in test [1] and in test [2] was “inactive” in each case.
Take `COc1c2ccoc2c(OCC=C(C)C)c2oc(=O)ccc12`: the Potency entry in test [1] and in test [2] was “inactive” in each case.
Turning to `COc1cc(C(C)C)c(Oc2cnc(NC(CO)CO)nc2N)cc1I`, the Potency result in test [1], in [2], in [4] and in test [9] was “inactive” each time.
Take `Cc1cc(Nc2cc(CN3CCOCC3)c3nc(C)c(Cc4ccc(Cl)cc4F)n3n2)n[nH]1`: the Potency result in test [1] and in [2] was “inactive” throughout.
With `C=C1C([C@@]2(C)C(OC(C)=O)CC(=O)O[C@@](C)(COC(C)=O)C2CC(=O)OC)C(OC=O)C(OC(=O)C(O)C(C)CC)[C@]2(C)C(c3ccoc3)CC(=O)C12O` (stereo not given in full), the Potency result in [1] and in test [2] was “inactive” in each case.
With `CCOC(=O)N1CCN([N+]([O-])=NOc2ccc([N+](=O)[O-])cc2[N+](=O)[O-])CC1`, the Potency result in [1] and in [2] was “inactive” each time.
Take `O=C1NC(=O)C(c2ccccc2[N+](=O)[O-])=C1Nc1ccc(O)c(Cl)c1`: the compound was called inactive in [5], in [6] and in test [8]. Further, the Potency result in test [7], in test [1], in test [2] and in [4] was “inactive” throughout.
As to `Cc1ccc(/C=N/NC(=O)c2ccccc2Oc2ccccc2)o1`, the Potency result in test [1], in test [2] and in [4] was “inactive” in each case.
Regarding `CCC(C)SSc1ncc[nH]1` (stereo not given), the Potency entry in test [1] and in test [2] was “inactive” throughout.
Regarding `NC(=NCCCCCCN=C(N)N=C(N)Nc1ccc(Cl)cc1)N=C(N)Nc1ccc(Cl)cc1`, the Potency result in [1] and in test [2] was “inactive” each time. In addition, the Potency in test [9] was 17.8 µM (active).
In the case of `O=C(/C=C/c1ccc(O)c(O)c1)OC(Cc1ccc(O)c(O)c1)C(=O)O` (stereo not given), the Potency entry in test [1], in test [2] and in [14] was “inactive” each time. Moreover, in [15], the outcome was inactive.
As for `c1ccc(-c2oc3ncnc(NC[C@@H]4CCCO4)c3c2-c2ccccc2)cc1`, the Potency entry in [1] and in [2] was “inactive” each time. Also, in test [9], the activity change, negative = inhibition was -93.9%.
